Assay outcomes deposited in PubChem BioAssay by National Center for Advancing Translational Sciences (NCATS).
This excerpt belongs to a sample that is enriched for hits.
KDM5B inh: blocks human KDM5B histone demethylase activity. Q9UGL1. KDM5B demethylase, FDH-coupled NADH fluorescence (FDH is formaldehyde dehydrogenase). Potency, µM (series often up to 57.7 µM), actives largely listed as inhibitors. actives 2.6% (n = 220,000). AID 1347165; active = well fitted inhibition curve with a large enough effect; note: 0% is about no effect; nearly all actives have a fitted effect of over 70% in size
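KDM5BΔAP (200 nM final) in 50 mM HEPES pH 7.5, 0.01% Tween-20 was preincubated 10 min at RT with compound over a concentration range. Substrate mix (H3K4me3 12.5 µM, α-KG 25 µM, Fe²⁺, ascorbate, NAD⁺, FDH) was added, and NADH fluorescence change over 30 min gave dose-response curves.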
* = called active by the depositor; i = inactive. Potency is the fitted concentration of half-maximal effect.

SMILES	KDM5B inh
Cc1ccccc1-c1nccc2c(=O)cc(-c3cccnc3)oc12	39.8µM*
CN(C)CCNC(=O)c1ccnc(-c2nnc3ccc(Nc4ccccc4)nn23)c1	i
COC(=O)c1ccc(OCC(=O)c2ccc3c(c2)OCCO3)cc1	i
Cc1nn(-c2ccc(Cl)nn2)c2c1C(c1ccc(C#N)cc1)CC(=O)N2 (stereo not drawn)	i
CCC(Sc1nc2ccncc2[nH]1)C(=O)Nc1cc(C)ccc1C (stereo not drawn)	i
Cc1noc(-c2ccn3c(CNC(=O)C(C)c4ccccc4)nnc3c2)n1 (stereo not drawn)	28.2µM*
O=C(Nc1ccc(Cl)cc1)c1ccc(Cn2ccn3nc4c(c3c2=O)CCCC4)cc1	i
CC(C)C(=O)N1Cc2ccccc2CC2(CCCCN2CC2CCOCC2)C1 (stereo not drawn)	i
CC1(C(=O)NCCCn2ccnc2)CCc2cnc(NCc3ccccc3)nc21 (stereo not drawn)	39.8µM*
COc1cc2c(cc1OC)C(C[C@H]1CN(C(=O)N3CCOCC3)CC[C@H]1CC(=O)O)=NCC2	i
O=C(CCn1cccn1)NCc1ccc(Cl)cc1	i
CC1(C(=O)NCc2ccncc2)CCCc2cnc(NCc3ccccc3)nc21 (stereo not drawn)	35.5µM*
CCCNC(=O)CC(c1ccccc1OC)c1c[nH]c2c(CC)cccc12 (stereo not drawn)	31.6µM*
CS(=O)(=O)c1cccc(OCC(=O)c2ccc(F)cc2)c1	i
O=C(Cn1ccc2cc(Br)ccc21)Nc1nccs1	i
CC(=O)N1CCN(C(=O)C2(C)CCc3cnc(Nc4ccccc4)nc32)CC1 (stereo not drawn)	i
Cc1cc(Nc2ccc(F)c(F)c2)n2nc(-c3ccco3)nc2n1	i
O=c1[nH]c2cc3c(cc2c(=O)n1CCc1nc(-c2ccc(C(F)(F)F)cc2)no1)OCO3	i
COCCN1C(=O)c2ccccc2C(C(=O)NCc2ccccc2OC)C12CCCC2 (stereo not drawn)	17.8µM*
CCCn1c(CNC(=O)c2cc(OC)c(OC)c(OC)c2)nc2ccccc21	i
Cc1ccc(S(=O)(=O)N2CCN(CCNC(=O)c3ccc(C(F)(F)F)cc3)CC2)cc1	i
CN1CCCC2(C1)CN(C)c1ccc(C(=O)NCCOc3ccccc3)cc12 (stereo not drawn)	39.8µM*
Cc1oc2cc(OCc3ccccc3)ccc2c(=O)c1-c1ccc2c(c1)OCCCO2	i
O=C(CSc1ccc2c(c1)OCCO2)c1ccc(Br)cc1	i
O=C(Nc1ccc(Cl)cc1Cl)c1cc2cccnn2n1	i
SMILES	KDM5B inh
Cc1cccc(NC(=S)NCCc2ccc(C(F)(F)F)cc2)c1	i
COc1ccc(CC(=O)N[C@@H]2CN(c3ccncn3)C[C@H]2CO)cc1	i
Cc1ccc(C(=O)NC2CCN(c3cc(-c4ccccc4)[nH]n3)C2)cc1 (stereo not drawn)	14.1µM*
COc1ccc(-c2cc(C(=O)NCC3CCCO3)c3cc(C)ccc3n2)cc1 (stereo not drawn)	i
Fc1ccc(CNC(=S)Nc2ccccc2)cc1	i
c1cc(-c2noc([C@@H]3CCCN3C3CCC3)n2)cc(N2CCOCC2)n1	35.5µM*
COC(=O)[C@@H]1Cc2c([nH]c3ccccc23)[C@H]2C[C@@H](NCCNC(C)=O)C[C@@H](c3ccc(C(F)(F)F)cc3)N21	i
O=c1cc(-c2cccnc2)oc2c(-c3ccc(O)c(F)c3)nccc12	i
CCOc1ccc(C(=O)N2CC(COC)C3(CCNCC3)C2)cc1OCC (stereo not drawn)	i
COc1cc(/C=C/C(=O)Oc2ccc3c(c2)OCO3)cc2c1OCCO2	i
COc1ccc(N(CC(=O)Nc2ccc(C)c(C)c2)S(=O)(=O)c2c(C)nn(C)c2C)cc1	i
Cc1ccc(C2CCN(C(=O)Nc3ccc(F)cc3)C2)cc1 (stereo not drawn)	i
COCCN1C(=O)CS(=O)C12CCN(C(=O)Nc1ccc(OC)cc1)CC2 (stereo not drawn)	i
O=C(c1cc(C2CC2)nc2onc(C3CCNCC3)c12)N1CCOCC1	56.2µM*
CCCCn1nc(C(=O)Nc2ccc(OC)c(OC)c2)c2ccccc2c1=O	i
O=C(O)C(=Cc1cccs1)C(=O)O	i
C=CCN(C)C(=O)[C@@H]1Cc2cn(Cc3nccn3C)c3cccc(c23)[C@H](CC(C)C)N1	i
Cc1ccccc1N1Cc2c(ncnc2N2CCOCC2)N(C)CC1=O	i
Cn1cc(-c2ccccc2)cc1C(=O)N1CCOCC1	i
CN(CC(=O)Nc1ccc(Cl)cc1)Cc1ncc(-c2ccc(F)cc2)o1	i
Cc1cccc(NC(=O)NCc2nc(-c3cccc(C)c3)no2)c1	i
O=C1NCCCCCCN(Cc2ccncc2)[C@@H]2CN(C(=O)NC3CCCCC3)CC[C@@H]12	i
COc1ccc(-c2[nH]nc3ncc(C(=O)NCC4CCOCC4)nc23)c(C)c1	i
Cc1ccc(NC(=O)Cc2nc(CSc3nncn3-c3ccccc3C)cs2)cc1	i
CC(=O)N1CCCC(c2nnc3n2CCNC3)C1 (stereo not drawn)	79.4µM*
SMILES	KDM5B inh
CCCN1CCN(C(=O)c2cc(-c3ccc(F)cc3)cn2CC)CC1	i
NC(=O)c1cccc(-c2ncc3c(n2)OCCN(Cc2ccc(F)cc2F)C3=O)c1	i
CCCCC1CCC(C(=O)Oc2ccc(OC)cc2)CC1 (stereo not drawn)	i
Cc1cnc(CC2CCN(C(=O)c3ccco3)CC2)n1CC1CC1	i
CC(=O)N1Cc2ccccc2CC2(CCCN(CCc3ccc(C)cc3)C2)C1 (stereo not drawn)	i
Cc1ccc(O[C@H]2CCOC[C@H]2NC(=O)C2CCS(=O)(=O)CC2)cn1	i
CN1CCN(C(=O)c2ccnc(-c3nnc4ccc(N(C)c5ccccc5)nn34)c2)CC1	i
CCOC(=O)NCc1ccc(OC)cc1	i
CSc1ccc2cc(CN(C)CCO)c(-c3ccc(Cl)cc3)nc2c1	28.2µM*
CCOC(=O)c1cc(C)nc2c1c(=O)n(Cc1nc(-c3cc(C)ccc3C)oc1C)c(=O)n2C	i
CN(C)c1ccc2nnc(-c3cc(C(=O)NCCc4ccccn4)ccn3)n2n1	35.5µM*
COc1cccc(N2CCN(C(=O)C3CCCN(Cc4cccnc4)CCC(=O)NCC3)CC2)c1 (stereo not drawn)	i
O=C(NCCc1ccc(Cl)cc1)c1cc2ccccn2n1	i
CCOCCn1c(SCC(=O)OCC)nc2c1c(=O)[nH]c(=O)n2C	i
O=C(COC(=O)C12CC3CC(CC(Br)(C3)C1)C2)Nc1c(Br)cc([N+](=O)[O-])cc1Br	i
